In ChEMBL document CHEMBL1201862, “PubChem BioAssay data set” (2004):
Out of some 400,000 compounds screened, about 2,100 (0.53%) were called active. Not shown: some 14% with an inconclusive outcome. The rule behind the calls is not given here. This excerpt belongs to a sample that is enriched for actives.

What follows are compounds tested against Ataxin-2 (Homo sapiens) (UniProt Q99700) (assay: qHTS for Inhibitors of ATXN expression.).
Assay type: functional

Sequence of Ataxin-2 (Homo sapiens) (Q99700 whole entry): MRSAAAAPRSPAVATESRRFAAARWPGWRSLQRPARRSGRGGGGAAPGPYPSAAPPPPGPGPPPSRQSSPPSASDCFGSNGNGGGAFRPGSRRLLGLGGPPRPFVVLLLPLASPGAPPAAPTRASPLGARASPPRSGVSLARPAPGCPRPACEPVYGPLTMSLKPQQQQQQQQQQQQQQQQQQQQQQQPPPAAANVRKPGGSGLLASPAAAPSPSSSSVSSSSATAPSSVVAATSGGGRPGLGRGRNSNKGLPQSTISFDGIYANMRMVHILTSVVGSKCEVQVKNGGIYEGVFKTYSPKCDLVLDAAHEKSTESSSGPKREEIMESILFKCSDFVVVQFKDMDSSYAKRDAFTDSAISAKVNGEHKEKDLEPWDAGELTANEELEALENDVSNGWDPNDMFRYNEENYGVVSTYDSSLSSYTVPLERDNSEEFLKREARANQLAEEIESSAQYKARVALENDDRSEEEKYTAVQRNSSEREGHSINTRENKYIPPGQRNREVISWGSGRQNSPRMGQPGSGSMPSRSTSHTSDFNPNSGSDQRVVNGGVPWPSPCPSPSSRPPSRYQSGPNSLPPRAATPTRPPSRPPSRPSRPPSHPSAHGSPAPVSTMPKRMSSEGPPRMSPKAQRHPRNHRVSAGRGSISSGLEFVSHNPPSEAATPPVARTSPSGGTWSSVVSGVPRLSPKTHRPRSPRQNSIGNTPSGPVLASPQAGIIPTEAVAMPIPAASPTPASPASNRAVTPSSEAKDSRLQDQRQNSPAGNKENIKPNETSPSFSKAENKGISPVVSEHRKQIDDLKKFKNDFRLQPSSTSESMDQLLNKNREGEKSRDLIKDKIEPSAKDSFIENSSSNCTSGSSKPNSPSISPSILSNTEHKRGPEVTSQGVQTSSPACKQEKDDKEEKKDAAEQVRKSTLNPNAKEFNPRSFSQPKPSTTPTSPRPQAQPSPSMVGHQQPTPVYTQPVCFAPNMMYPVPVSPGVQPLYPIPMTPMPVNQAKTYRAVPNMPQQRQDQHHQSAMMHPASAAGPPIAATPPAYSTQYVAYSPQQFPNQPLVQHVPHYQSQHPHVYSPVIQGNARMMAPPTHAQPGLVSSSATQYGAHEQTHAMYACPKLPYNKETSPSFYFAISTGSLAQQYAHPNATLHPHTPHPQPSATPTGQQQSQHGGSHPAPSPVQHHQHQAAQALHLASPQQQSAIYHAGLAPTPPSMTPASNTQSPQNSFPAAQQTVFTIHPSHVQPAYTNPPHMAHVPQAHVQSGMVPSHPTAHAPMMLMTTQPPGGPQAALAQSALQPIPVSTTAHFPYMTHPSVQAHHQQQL

| SMILES | Potency |
| --- | --- |
| CCCCNC(=O)COC(=O)c1c2c(nc3ccccc13)/C(=C/c1cccs1)CC2 | inactive |
| O=c1oc2c(O)cccc2cc1-c1nc2ccccc2[nH]1 | inactive |
| Cc1ccc(-c2nc(NCc3ccco3)n(S(C)(=O)=O)n2)cc1 | inactive |
| CN1c2ccccc2Oc2nnc(Cl)cc21 | inactive |
| Cc1cccn2c(=O)c3cc(C(=O)NCc4cccnc4)c(=N)n(C(C)C)c3nc12 | inactive |
| O=S(=O)(O)c1ccc(N2N=C(c3ccccc3)CC2c2ccccc2)cc1 (stereo not given) | inactive |
| Cc1c(C)c2cc3c(c(C)c2oc1=O)OCN(CCc1ccccc1)C3 | inactive |
| Cc1noc(C)c1S(=O)(=O)Nc1ccc2c(c1)C(=O)N([C@@H](C)CO)C[C@H](C)[C@@H](CN(C)Cc1ccc(C(F)(F)F)cc1)OCCCC[C@H](C)O2 | 20 µM (active) |
| COc1cccc(OC)c1-c1nn2c(-c3cc(-c4ccccc4)[nH]n3)nnc2s1 | 31.6 µM (active) |
| NC(=O)c1nsc(C(=O)N(c2ccccc2F)C(C(=O)NCc2ccccc2)c2ccc(O)cc2)c1N (stereo not given) | inactive |
| COc1ccc([C@H]2C[C@H](O)[C@@H](n3cc(COC(=O)c4ccccc4)nn3)CN2CC2CCCCC2)cc1 | 35.5 µM (active) |
| CCCOc1ccc(/C=N/Nc2cccc([N+](=O)[O-])c2)c(O)c1 | inactive |
| O=C(Cc1csc(Nc2nc(S)nc3ccccc23)n1)NCCCN1CCN(c2cccc(Cl)c2)CC1 | inactive |
| O=C(CSc1nccc(-c2cccs2)n1)Nc1cccc(Cl)c1Cl | inactive |
| CCn1c(=O)cc(SCC(=O)N2CCN(c3cc(C)ccc3C)CC2)c2ccccc21 | 35.5 µM (active) |
| N#Cc1sc2nc(-c3cccs3)cc(-c3ccc(Cl)cc3)c2c1N | inactive |
| CCC(C)n1c(=N)c(C(=O)NCc2ccccc2)cc2c(=O)n3cc(C)ccc3nc21 (stereo not given) | inactive |
| CC(CCCC(C)(C)O)NC(=O)c1ccc(OC2CCN(C(=O)C3CC3)CC2)cc1 (stereo not given) | inactive |
| CCCS(=O)(=O)c1nc(S(=O)(=O)c2ccc(C)cc2)c(N2CCN(CCO)CC2)s1 | inactive |
| Cc1ccc2nc(C)c3c(c2c1)N(c1ccc(F)cc1)CC3 | inactive |
| CCc1ccc(-c2cc(C(F)(F)F)n3nc(C(=O)Nc4c(C)nn(Cc5ccccc5Cl)c4C)cc3n2)s1 | inactive |
| COc1ccc2c(c1)C(=NN)c1cc(OC)ccc1-2 | 31.6 µM (active) |

| SMILES | Potency |
| --- | --- |
| Cc1ncc(CO)c(/C=N/NC(=O)c2ccccc2Br)c1O | inactive |
| CC1CCCCC1NC(=O)CCn1c(=S)[nH]c2ccccc2c1=O (stereo not given) | inactive |
| O=C(N/N=C/c1cc2c3c(c1O)CCCN3CCC2)c1ccccc1O | inactive |
| O=C(CCn1c(=S)oc2ccccc21)Nc1ccccc1F | inactive |
| Cc1nn(CCCC(=O)NCc2ccc(F)cc2)c(=O)c2nccn12 | inactive |
| Cc1cs/c(=N\c2cccnc2)n1Cc1ccco1 | inactive |
| N=c1c(C(=O)NC2CCCC2)cc2c(=O)n3ccccc3nc2n1C1CCCCC1 | inactive |
| CCCCCCc1cc2cc(C(=O)NC)c(=N)oc2cc1O | inactive |
| O=C(CCS(=O)(=O)c1ccccc1)Nc1nc2c(s1)COc1ccccc1-2 | 33.6 µM (active) |
| COc1ccc(-c2csc(/C(C#N)=C/Nc3cc4oc5ccccc5c4cc3OC)n2)cc1 | inactive |
| Cc1cc(=O)oc2cc3c(cc12)OCCN3 | inactive |
| COC(=O)Cc1c(C)c2cc3c(c(C)c2oc1=O)OCN(CCc1ccccc1F)C3 | inactive |
| CN(CCC#N)C(=O)COC(=O)c1ccccc1C(=O)c1ccc(Cl)c([N+](=O)[O-])c1 | 29.9 µM (active) |
| Cc1ccccc1N=C(S)NNC(=O)c1cccc(Br)c1 | inactive |
| Nc1c(C(=O)Nc2ccc(Cl)cc2F)sc2nc(-c3cccs3)ccc12 | inactive |
| CCCSc1nsc(NC(=O)Nc2ccc(F)cc2F)n1 | 31.6 µM (active) |
| Cn1c(SCC(=O)NCC2CCCO2)ncc(C(=O)Nc2ccc(Cl)cc2)c1=O (stereo not given) | 35.5 µM (active) |
| COCCCNC(=O)C[S+]([O-])Cc1nc(-c2ccccc2C)oc1C (stereo not given) | inactive |
| O=C(c1cc(-c2ccc(F)cc2)nc2ccccc12)N1CCN(C2CCS(=O)(=O)C2)CC1 (stereo not given) | inactive |
| CC(CCc1ccco1)NC(=O)Cn1ncc2c(=O)oc3ccccc3c21 (stereo not given) | inactive |
| COc1cccc(CN(C)C(=O)c2cc(S(=O)(=O)N3CCCC3)ccc2C)c1OC | inactive |
| COc1ccc2c(CNCCc3cccs3)c(C(=O)O)n(Cc3cccc(F)c3)c2c1 | 35.5 µM (active) |

| SMILES | Potency |
| --- | --- |
| CCOC(=O)c1cc2c(=O)n3ccccc3nc2n(CC2CCCO2)/c1=N\C(=O)c1ccc(C(C)(C)C)cc1 (stereo not given) | inactive |
| COc1cc(C)c2sc3ccccc3c(=O)c2c1NCCN(C)C | 44.7 µM (active) |
| CCOc1ccc(NC(S)=Nc2cccnc2)cc1 | inactive |
| CC(C)N1CCc2c(sc(NC(=O)c3cc4cc([N+](=O)[O-])ccc4s3)c2C(N)=O)C1 | 29.9 µM (active) |
| COc1ccc(C2C=C(c3ccc(F)cc3)Nc3nc(-c4ccc(Cl)cc4)nn32)cc1 (stereo not given) | inactive |
| CNC(=O)/C(C#N)=C/c1c(N2CCN(c3ccccc3)CC2)nc2c(C)cccn2c1=O | inactive |
| CC1CCCCC1NC(=O)c1cc2c(=O)n3ccccc3nc2n1C (stereo not given) | inactive |
| COc1ccc(C(=O)/C=C/C(=O)N(CC(=O)NC2CCCCC2)Cc2ccccc2OC)c(O)c1 | 26.7 µM (active) |
| Cc1cc(NC(=O)CCC(=O)N(C(C(=O)NC(C)(C)C)c2ccccc2Cl)C(C)(C)C)no1 (stereo not given) | inactive |
| CN(Cc1ccccc1)C(=O)c1ccc(CSc2nc3cccnc3n2Cc2ccccc2F)cc1 | 20 µM (active) |
| Cc1nc(CS(=O)(=O)c2ccccn2)sc1C(=O)NNC(=O)c1ccc(Cl)cc1 | inactive |
| COc1ccc(CNC(=O)C(C#N)c2nc3ccccc3nc2N2CCCC2)cc1 (stereo not given) | inactive |
| Clc1ccc2[nH]c3c(c2c1)CNCC3 | inactive |
| CCc1ccc2c(c1)/C(=C/C(=O)c1cccs1)C(=O)N2 | 20 µM (active) |
| COc1ccc(OC)c(C2CC(=O)N3CN(c4ccccc4F)CSC3=C2C#N)c1 (stereo not given) | inactive |
| CCCCCn1cc[n+](-c2nc3ccccc3nc2[N-]S(=O)(=O)c2ccccc2)c1 | inactive |
| COc1ccc2c(c1)CCCC21SC(NC(C)=O)=NN1C(C)=O (stereo not given) | inactive |
| CC(C)=CCC/C(C)=C/CNC(=O)C[C@H]1C[C@H](C(=O)N2CCOCC2)[C@@]2(C)c3[nH]c4cc(-c5ccco5)ccc4c3CCN2C1=O | 39.8 µM (active) |
| O=S(=O)(CCN1CCN(c2ccccn2)CC1)c1ccc(F)cc1 | inactive |
| Cc1ccc(C2C=C(c3ccc4c(c3)OCO4)Nc3ncnn32)cc1 (stereo not given) | inactive |
| COc1ccc(-c2nc(CN3CCN(Cc4cccc(Cl)c4)CC3)c(C)o2)cc1 | inactive |
